# Measurements reported in the supplement of paper PMC6555819.
# Experiments:
# Assay in all cases: PBM binding z-score (relative to random genomic background probes); higher = stronger binding; sequences stand for … in GC…GCGATTGACAGCGTAGAATGAAGG
# [1] = test system: RARb homodimer (NR concentration 270 nM)
# In short: (§1)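 Binding z-scores were set against random background probes. The data came from custom Agilent 4×180K protein-binding microarrays carrying double-stranded probes with 34-nt variable regions, incubated 1 h with ligand-free nuclear receptor dimers. Partner-specific antibodies detected binding, and scanned fluorescence was regression-normalized.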
# [2] = test system: RARg:RXRa (NR concentration 270 nM, RXRa partner concentration 90 nM)
# In short: as §1
# [3] = test system: RARg homodimer (NR concentration 270 nM)
# In short: as §1
# [4] = test system: RXRa DBDmut IVT, anti-RXR (DBD mutation: RXRa K156A/R161A, NR concentration 90 nM)
# In short: as §1
# [5] = test system: RXRa homodimer (NR concentration 180 nM)
# In short: as §1
# [6] = test system: THRa:RXRa (NR concentration 90 nM, RXRa partner concentration 90 nM)
# In short: as §1
# [7] = test system: THRa homodimer (NR concentration 90 nM)
# In short: as §1
# [8] = test system: VDR homodimer (NR concentration 270 nM)
# In short: as §1
Sequence,PBM binding z-score [1],PBM binding z-score [2],PBM binding z-score [3],PBM binding z-score [4],PBM binding z-score [5],PBM binding z-score [6],PBM binding z-score [7],PBM binding z-score [8]
GATACAGGGTCAAGGACAGAGTACGCGTATTGAT,3.58,5.67,5.78,2.36,6.51,3.85,2.14,2.72
AATACAGGGTCATCGTAGGCGAGAGTACGCACAG,3.47,5.58,4.77,3.52,6.54,4.45,1.32,3.54
CTACCAAAGTGAACAAGGTCGTTGATTACTATTC,1.32,0.65,0.529,1.69,0.996,1.94,1.24,2.22
CCGACTTGGGCATAAGGTTACCATAAGCCAGCCC,0.962,0.45,0.236,-0.0632,0.906,1.84,1.27,-0.535
TCATATAGGTAAATGCTAGATGAAAGTCCGATCT,-0.248,0.314,0.454,1.15,0.617,-0.0472,-0.457,0.317
GATACAGGGTCAAGGCTAGAGTACGCGTATTGAT,3.75,5.53,5.01,2.4,5.93,3.52,1.23,2.36
CAAACTAGGTCAAAGCTCAAAGTCGAGCCAACCA,2.4,4.14,4.25,1.91,3.7,2.39,0.666,0.583
TCATATAGGGAAAGGTGAAAGTCGAACGATATGA,1.48,1.49,1.17,0.835,2.02,1.01,-0.407,-0.12
AGAAGGAGGTTAAGATCAGGGAAACAGAATACAT,1.51,1.73,1.36,0.0542,1.96,1.94,0.811,0.91
GGAGCGAGGGCATTCGAGTTGATAGCATGGCGAT,0.497,0.849,1.26,2.53,0.554,3.15,-0.906,3.06
TGAATGAGGTTAAAGATCACGGAACGTGGCGTCG,0.603,2.83,1.49,0.843,5.25,2.72,0.0245,0.625
CCTAGTTGGTCAGCAGGTCACACACCGGATATGA,3.43,3.52,3.44,0.217,3.16,2.77,1.35,1.05
AGAACGAGGGCAATGAGTTGATTGCACGGGTGGC,0.636,0.81,1.23,1.88,0.475,0.794,-0.344,3
CCTACTGGGCCAAGGTCATGGATCAGTCAAAGCA,3.54,4.16,3.48,-0.0426,3.95,3.71,2.5,1.68
CAAACTAGGTCAAAGGTCCAAGTCGAGCCAACCA,3.54,4.98,5.05,2.31,5.69,3.15,0.728,1.77
ATACCGAGGTGATCGTGAGGTCGTTGATACTAAC,1.77,2.74,0.682,0.849,1.91,3.52,2.44,2.85
ATCTCTAGGTAACAAGTTCTGTGAAAGAGAGGAC,0.522,0.565,0.579,0.302,0.105,1.12,0.878,0.424
TGAATGAGGATATAAGATCAGGGAACGTTGCAAA,-0.689,0.125,0.402,-0.562,0.189,0.534,-0.316,-0.0248
CCGGACAGGTGAAAGGTAACTCAGTCTGGTACGC,0.991,1.57,0.863,-0.0224,1.89,0.766,0.12,0.0749
TCGAGTAGGTTACCAATGGGGCATGCAGCTTTCT,0.595,1.02,0.374,0.239,0.609,0.0319,-0.807,-0.473
CGCACGAGGGCATGAGTTGATAGCAAATGCCGAT,1.2,1.1,1.72,2.41,0.956,1.3,0.0381,1.63
AGTCAAAGTTCAGGAGGAGGTAACGTAAAGCACG,3.59,5.4,4.92,3.04,3.26,2.88,0.548,2.16
ATACCAAGGTGATCGTGAGGTCGTTGGTACTAAC,1.55,2.1,0.722,0.424,1.5,3.39,2.22,2.96
TGACAAAGTTCAAAGGTAACGTAAGTATCCACAC,3.83,6.01,5.91,4.38,6.68,3.36,-0.0359,4.23
GCTTGTAGATCAAGGTTCAGAAAGACTAAGCTAA,0.239,0.226,0.173,1.09,0.62,-0.139,-0.807,1.33
CAAACTAGGTCAAGAGGTCGAAGTCCGCTTCCCG,4.4,6.21,5.88,1.72,5.59,3.34,1.01,2.2
